Experimental data from PubChem BioAssay (NCATS).
Values joined by “and” are separate entries in the source; they are usually repeats but may differ in a detail not shown here. Equal entries are not always repeated. Records with an inconclusive call do not appear. Active and inactive are the calls of the source. Unless noted, the call rests on the fitted dose curve; in most records, active means well fitted curve in the direction sought with a large enough effect; inconclusive means small, poorly fitted or top-dose-only effect, or another doubt; inactive means no such curve, though single readings can be large; an effect the other way counts as inactive or inconclusive.

How the values were obtained:
[1] = Cell Viability - Jurkat (AID 426;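 active means dose-dependent loss of cell ATP signal giving a full or clear fitted curve, ranked by lower potency value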;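 further: potency means the concentration at half of the fitted maximal effect; cells exposed to compound for 40 hours at 37 °C before ATP read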); settings: qHTS
Outline: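 Seed 5000 Jurkat E6-1 cells/well; add compound; incubate 40 hr at 37 °C; add CellTiter-Glo; wait 20 min at room temperature; read luminescence. Fit concentration-response with Hill equation for AC50.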

[2] = Cell Viability - Hek293 (AID 427;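 active means compounds whose dose-response curve shows a full or clear partial loss of cell viability, called from curve shape rather than a numeric limit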;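 further: potency means the concentration at half of the fitted maximal effect; cells exposed to compound for 40 hours at 37 °C before reading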); settings: qHTS
Outline: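 qHTS, human embryonic kidney (adenovirus-transformed) cells; 40 hr cpd, 37 °C; CellTiter-Glo ATP luminescence. Norm: DMSO = 0, 100 uM tamoxifen = 100% inhibition. Hill-fit AC50.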

[3] = Cell Viability - N2a (AID 540); settings: N2a mouse neuroblastoma cell viability; at 92.2 µM (top of the series);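 further: cells exposed to compound for 40 h at 37 °C; plate controls were DMSO alone for no effect and tamoxifen control for full effect; nearly all actives have a fitted effect of over 45% in size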
Outline: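 First, 1500 N2a cells per well incubate 5 hr at 37 °C; next, compounds are added and incubated 40 hr at 37 °C; finally CellTiter-Glo is added and luminescence read after 20 min, with AC50 derived by Hill modeling.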

[4] = Cell Viability - H-4-II-E (AID 543); settings: H-4-II-E rat hepatoma viability; series mostly up to 92.2 µM;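 further: cells exposed to compound for 40 hours; on the % scale 0 is the no-effect control and ±100 the full control effect; nearly all actives have a fitted effect of over 35% in size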
Outline: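 Here, cytotoxicity is measured in the rat hepatoma line H-4-II-E as loss of intracellular ATP after 40 hr compound treatment, detected by luciferase luminescence.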

[5] = Cellular Toxicity (caspase-3) HepG2 (AID 654); settings: HepG2 caspase-3 activation, luminescence, 0% = DMSO only, 100% = tamoxifen; series mostly up to 92.2 µM;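 further: cells exposed to compound for 16 hours before reading; 0% = DMSO alone and 100% = caspase signal from 100 µM tamoxifen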
Outline: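 qHTS, HepG2, 1500 cells/well, complete medium; cpd 16 h 37 °C; Caspase-Glo 3/7, 20 min RT; lum. Norm: DMSO vs 100 uM tamoxifen; AC50 Hill fit.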

[6] = Cellular Toxicity (caspase-3) Hek293 (AID 664); settings: HEK293 caspase-3 activation, DMSO = 0%, 100 µM tamoxifen = 100%; series mostly up to 92.2 µM;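 further: cells exposed to compound for 16 h at 37 °C before readout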
Outline: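 Activation of caspase-3/7 is measured as increased luminescence from cleaved peptide-aminoluciferin substrate in HEK293 cells treated 16 hours at 37 °C. AC50 values come from Hill-equation fits of concentration-response data.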

[7] = Cellular Toxicity (caspase-3) NIH 3T3 (AID 666); settings: NIH 3T3 caspase-3 activation, apoptosis/toxicity, 0% DMSO, 100% is 100 µM tamoxifen; series mostly up to 92.2 µM;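 further: caspase signal read after 16 h compound exposure; 0% = DMSO basal and 100% = 100 µM tamoxifen stimulation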
Outline: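 Concentration-response qHTS in NIH 3T3 mouse fibroblasts scores caspase-3/7 activation as rising luminescence after 16 hr compound exposure. Signals are scaled between DMSO-only and 100 uM tamoxifen.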

[8] = MultiTox-Fluor Cytotoxicity Assay - LYMP1-001 - Dead Cells (AID 946); settings: LYMP1-001 lymphoblastoid cells, dead-cell protease fluorescence; series mostly up to 92.2 µM
Outline: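 Seed 2500 LYMP1-001 cells/well, incubate 5 hr at 37 C; add compound, 16 hr at 37 C; add MultiTox-Fluor reagent, 60 min RT; read dead-cell fluorescence Ex/Em=485/520. Normalize to DMSO and 15 uM tetraoctylammonium bromide.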

[9] = Cell Viability - LYMP1-002 - Assay at 16 hr (AID 948); settings: LYMP1-002 lymphoblastoid cell viability; series mostly up to 92.2 µM;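 further: 0% = DMSO alone and full effect = 92 µM tetraoctylammonium bromide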
Outline: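 Seed 2500 LYMP1-002 cells per well in complete medium and hold 5 hr at 37 C. Add compound across a concentration series and incubate 16 hr at 37 C. Add CellTiter-Glo, wait 30 min at room temperature, read luminescence.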

[10] = MultiTox-Fluor Cytotoxicity Assay - LYMP1-002 - Live Cells (AID 955); settings: LYMP1-002 lymphoblastoid live-cell protease fluorescence viability; series mostly up to 46.1 µM; further: on the % scale 0 is the no-effect control and ±100 the full control effect
Outline: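 Cytotoxicity in the human lymphoblastoid line LYMP1-002 is measured as loss of live-cell protease activity after 16 h treatment in complete culture medium. AC50 is derived from Hill-equation fits of qHTS concentration-response data.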

[11] = MultiTox-Fluor Cytotoxicity Assay - LYMP1-003 - Dead Cells (AID 961); settings: LYMP1-003 lymphoblastoid cells, dead-cell protease fluorescence; series mostly up to 92.2 µM; further: nearly all actives have a fitted effect of over 70% in size
Outline: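 LYMP1-003 lymphoblastoid, 2500 cells/well, 5 hr settle then 16 hr cpd at 37 C; MultiTox-Fluor reagent 60 min RT; Ex/Em 485/520 dead-cell signal; norm. DMSO = 0%, 15 uM tetraoctylammonium bromide = 100%; Hill AC50.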

[12] = Cell Viability - LYMP1-003 - Assay at 40 hr (AID 964); settings: LYMP1-003 lymphoblastoid viability; series mostly up to 92.2 µM; further: on the % scale 0 is the no-effect control and ±100 the full control effect; nearly all actives have a fitted effect of over 60% in size
Outline: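 This qHTS cytotoxicity screen treats human lymphoblastoid cells (LYMP1-003) with compounds for 40 hr and quantifies cellular ATP via luciferase luminescence.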

[13] = Cell Viability - LYMP2-025 (AID 976); settings: LYMP2-025 lymphoblastoid cell viability; series mostly up to 92.2 µM;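 further: cells exposed to compound for 24 h at 37 °C; plate controls were DMSO only for no effect and tetraoctylammonium bromide control for full effect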
Outline: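 In qHTS format, LYMP2-025 lymphoblastoid cells in complete culture medium received compound for 24 hr; ATP-based CellTiter-Glo signal gave viability, with AC50 derived by Hill equation.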

[14] = Cell Viability - LYMP2-006 (AID 978); settings: LYMP2-006 lymphoblastoid cell viability, qHTS; series mostly up to 92.2 µM;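 further: cells exposed to compound for 24 hours; on the % scale 0 is the no-effect control and ±100 the full control effect; nearly all actives have a fitted effect of over 60% in size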
Outline: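 Cells are seeded at 2500 per well and rested 5 hr at 37 C. Compounds are added across a concentration series for 24 hr at 37 C, after which ATP is quantified by luciferase luminescence.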

[15] = Cell Viability - LYMP2-008 (AID 980); settings: LYMP2-008 lymphoblastoid cell viability, qHTS; series mostly up to 92.2 µM;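 further: cells exposed to compound for 24 h at 37 °C; on the % scale 0 is the no-effect control and ±100 the full control effect; nearly all actives have a fitted effect of over 60% in size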
Outline: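 Acute cytotoxicity is scored as concentration-dependent loss of cellular ATP in a human lymphoblastoid line after 24 hr treatment at 37 C. ATP is quantified by luciferase luminescence.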

[16] = Cell Viability - LYMP1-002 - Assay at 24 hr (AID 993); settings: LYMP1-002 lymphoblastoid cells viability; series mostly up to 92.2 µM; further: on the % scale 0 is the no-effect control and ±100 the full control effect
Outline: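 qHTS, LYMP1-002 lymphoblastoid, 24 h cpd, 37 C, CellTiter-Glo ATP luminescence; AC50 via Hill eq.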

[17] = Cell Viability - LYMP1-002 - Assay at 40 hr (AID 994); settings: LYMP1-002 lymphoblastoid cell viability; series mostly up to 92.2 µM;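 further: 0% = DMSO only and full inhibition = 92 µM tetraoctylammonium bromide; nearly all actives have a fitted effect of over 60% in size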
Outline: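 Viability in the human lymphoblastoid line was measured as intracellular ATP via CellTiter-Glo after 40 hr compound exposure. Tetraoctylammonium bromide served as positive control.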

[18] = qHTS assay for small molecule agonists of retinoid X receptor alpha signaling (AID 588544); settings: HEK293T RXRa-UAS-bla, beta-lactamase reporter, 18 h; 530 nm emission
[19] = molecular target: Tumor necrosis factor (Homo sapiens) (UniProt P01375); experiment: qHTS assay to identify small molecules that stimulate Tumor Necrosis Factor-alpha (TNF-alpha) secretion (AID 651757; active means well fitted curve in the direction sought with a large enough effect in the signal ratio; the % refers to the signal ratio; further: 0% is about no effect); settings: Human cells, HTRF 665/615 ratio; series mostly up to 92.2 µM
Outline: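 Secreted TNF-alpha from compound-treated THP-1 cells (17 hrs, 37 C) was quantified with a homogeneous time-resolved fluorescence antibody assay.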

[20] = qHTS assay for small molecule agonists of the antioxidant response element (ARE) signaling pathway measured by Nrf2-dependant transcriptional activity (AID 720636; active means well fitted curve in the direction sought with a large enough effect in the repeat runs; an effect the other way counts as inactive or inconclusive; further: % of control where 0% means no effect); settings: ARE-luc HepG2, Nrf2 luciferase reporter, 16 h; series mostly up to 92.4 µM
Outline: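 ARE-luc HepG2 cells carrying an Nrf2-responsive luciferase reporter were plated in medium with 1% dialyzed FBS, left 6 hr at 37 C to attach, then exposed to compound for 16 hr. Luciferase luminescence was read after ONE-Glo addition.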

Sequence of Tumor necrosis factor (Homo sapiens) (P01375 whole entry, looked up): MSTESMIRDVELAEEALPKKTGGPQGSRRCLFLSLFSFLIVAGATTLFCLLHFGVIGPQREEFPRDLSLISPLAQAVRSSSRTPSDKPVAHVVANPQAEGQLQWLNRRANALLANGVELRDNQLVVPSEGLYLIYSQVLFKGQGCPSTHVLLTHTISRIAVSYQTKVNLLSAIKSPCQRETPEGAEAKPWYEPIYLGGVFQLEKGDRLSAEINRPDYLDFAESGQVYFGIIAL

ClC(Cl)(Cl)c1ccccc1
2.72% and -9.44%: max response [18]
inactive: Potency [1] > 92 µM | Potency [2] > 92 µM | activity change, negative = cytotoxicity [3] 2.93% and 2.42% | Potency [4] | outcome [5] | outcome [6] | outcome [7] | Potency [8] | Potency [9] | outcome [10] | Potency [11] | Potency [12] | Potency [13] | Potency [14] | Potency [15] | Potency [16] | Potency [17] | outcome [19] | outcome [20]

C=CC(=O)OCC
-5.05%: max response [18]
inactive: Potency [1] > 92 µM | Potency [2] > 92 µM | activity change, negative = cytotoxicity [3] -4.3% | Potency [4] | outcome [5] | outcome [6] | outcome [7] | Potency [8] | Potency [9] | outcome [10] | Potency [11] | Potency [12] | Potency [13] | Potency [14] | Potency [15] | Potency [16] | Potency [17] | outcome [19] | outcome [20]

Oc1ccc(Cl)cc1Cl
1.97%: max response [18]
inactive: Potency [1] > 92 µM | Potency [2] > 92 µM | activity change, negative = cytotoxicity [3] -5.05% | Potency [4] | outcome [5] | outcome [6] | outcome [7] | Potency [8] | Potency [9] | outcome [10] | Potency [11] | Potency [12] | Potency [13] | Potency [14] | Potency [15] | Potency [16] | Potency [17] | outcome [19] | outcome [20]

CCSC(=O)Cl
inactive: Potency [1] > 92 µM | Potency [2] > 92 µM | activity change, negative = cytotoxicity [3] 2.21% | Potency [4] | outcome [5] | outcome [6] | outcome [7] | Potency [8] | Potency [9] | outcome [10] | Potency [11] | Potency [12] | Potency [13] | Potency [14] | Potency [15] | Potency [16] | Potency [17] | outcome [19] | outcome [20]
-20.5%: max response [18]

CCCCCCCC(=O)Cl
12.8%: max response [18]
inactive: Potency [1] > 92 µM | Potency [2] > 92 µM | activity change, negative = cytotoxicity [3] 1.92% | Potency [4] | outcome [5] | outcome [6] | outcome [7] | Potency [8] | Potency [9] | outcome [10] | Potency [11] | Potency [12] | Potency [13] | Potency [14] | Potency [15] | Potency [16] | Potency [17] | outcome [19] | outcome [20]

Cc1ccc(O)c(C)c1
inactive: Potency [1] > 92 µM | Potency [2] > 92 µM | activity change, negative = cytotoxicity [3] 1.99% | Potency [4] | outcome [5] | outcome [6] | outcome [7] | Potency [8] | Potency [9] | outcome [10] | Potency [11] | Potency [13] | Potency [14] | Potency [15] | Potency [16] | Potency [17] | outcome [19] | outcome [20]
-1.3% and -5.42%: max response [18]

c1ccc(OP(Oc2ccccc2)Oc2ccccc2)cc1
3.52% and -16.1%: max response [18]
inactive: Potency [1] > 92 µM | Potency [2] > 92 µM | activity change, negative = cytotoxicity [3] 6.82% | Potency [4] | outcome [5] | outcome [6] | outcome [7] | Potency [8] | Potency [9] | outcome [10] | Potency [11] | Potency [12] | Potency [13] | Potency [14] | Potency [15] | Potency [16] | Potency [17] | outcome [19] | outcome [20]

CCCCOCCOP(=O)(OCCOCCCC)OCCOCCCC
inactive: Potency [1] > 92 µM | Potency [2] > 92 µM | activity change, negative = cytotoxicity [3] -1.66% | Potency [4] | outcome [5] | outcome [6] | outcome [7] | Potency [8] | Potency [9] | outcome [10] | Potency [11] | Potency [12] | Potency [13] | Potency [14] | Potency [15] | Potency [16] | Potency [17] | outcome [20]
-10.8% and -2.33%: max response [18]

C1CCC2CCCCC2C1 (stereo not drawn)
inactive: Potency [1] > 92 µM | Potency [2] > 92 µM | activity change, negative = cytotoxicity [3] 2.93% | Potency [4] | outcome [5] | outcome [6] | outcome [7] | Potency [8] | Potency [9] | outcome [10] | Potency [11] | Potency [12] | Potency [13] | Potency [14] | Potency [15] | Potency [16] | Potency [17] | outcome [19] | outcome [20]
-13.4%: max response [18]

C=C(C)C#N
5.57% and -6.47%: max response [18]
inactive: Potency [1] > 92 µM | Potency [2] > 92 µM | activity change, negative = cytotoxicity [3] 1.28% | Potency [4] | outcome [5] | outcome [6] | outcome [7] | Potency [8] | Potency [9] | outcome [10] | Potency [11] | Potency [12] | Potency [13] | Potency [14] | Potency [15] | Potency [16] | Potency [17] | outcome [19] | outcome [20]

C=CC(N)=O
inactive: Potency [1] > 92 µM | Potency [2] > 92 µM | activity change, negative = cytotoxicity [3] 1.31% and 7.69% | Potency [4] | outcome [5] | outcome [6] | outcome [7] | Potency [8] | Potency [9] | outcome [10] | Potency [11] | Potency [12] | Potency [13] | Potency [14] | Potency [15] | Potency [16] | Potency [17] | outcome [19] | outcome [20]
-5.65% and -3.81%: max response [18]

C=C(C)C(=O)OCC1CO1 (stereo not drawn)
-10.2%: max response [18]
inactive: Potency [1] > 92 µM | Potency [2] > 92 µM | activity change, negative = cytotoxicity [3] -4.08% | Potency [4] | outcome [5] | outcome [6] | outcome [7] | Potency [8] | Potency [9] | outcome [10] | Potency [11] | Potency [12] | Potency [13] | Potency [14] | Potency [15] | Potency [16] | Potency [17] | outcome [19] | outcome [20]

Cc1cccc([N+](=O)[O-])c1
2.54% and -15.5%: max response [18]
inactive: Potency [1] > 92 µM | Potency [2] > 92 µM | activity change, negative = cytotoxicity [3] -15.4% | Potency [4] | outcome [5] | outcome [6] | outcome [7] | Potency [8] | Potency [9] | outcome [10] | Potency [11] | Potency [12] | Potency [13] | Potency [14] | Potency [15] | Potency [16] | Potency [17] | outcome [19] | outcome [20]
